This is an account of results in PubChem BioAssay (NCI).

This is part of a sample that, as a whole, favours compounds with a hit. Of some 83,000 tested, about 20% had one in any assay.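 Single-dose data. Exposure time 48 hours. Values below 10 considered active.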 Values without a mark were called inactive. The source made the active and inactive calls.

This test concerns HL-60(TB) leukemia. Description: NCI-60 one-dose screen, 48 h (100 = growth as untreated, 0 = no growth, -100 = all killed). The following applies: 10 µM unless noted.
On to `COc1cc(/C=C2\COc3ccc(O)c(O)c3C2=O)cc(OC)c1`, for which the growth was -29.8% (active). Under `COc1ccc2cc(C(C)C(=O)Nc3ccc(-c4n[nH]c(=S)n4C4CCCCC4)cc3)ccc2c1` (configuration not stated) stands 73.6%. `NC(=O)CCC(C(=O)O)N1C(=O)c2ccc(O)cc2C1=O` (configuration not stated): the growth is 134%.

As for `COc1cc2c(/C=C3\C(=O)Nc4ccccc43)c(C(=O)O)[nH]c2cc1C`, the growth was 110%. Under `[N-]=[N+]=NCc1cccc(/C(O)=C/C(=O)C(=O)O)c1` stands 17.3%; under `COc1ccc(-c2[nH]c3ccc(OC)cc3c2C=C(C#N)C#N)cc1`, -43.1% (active); under `CCOC(=O)c1c2c(n3ccc(NC(=O)CCN(CC)CC)cc13)C(=O)c1ncccc1C2=O`, -48.5% (active). Turning to `COc1ccc2[nH]cc(C3(c4c[nH]c5ccc(OC)cc45)C(=O)Nc4ccc(F)cc43)c2c1`, the growth was -40.3% (active). The figure for `CC[C@]1(O)CC2CN(CCc3c([nH]c4ccccc34)[C@@](C(=O)OC)(c3cc4c(cc3OC)N(C=O)[C@H]3[C@@](O)(C(=O)OC)[C@H](OC(C)=O)[C@]5(CC)C=CCN6CC[C@]43[C@@H]65)C2)C1` (some centres not stated) is 7.11% (active). The figure for `CCN(CC)CCN(CCN(CC)CC)c1ccccc1` is 87.9%; for `Cc1cc(N2CCOCC2)nc(N[C@@H]2CCC[C@H](Nc3ccnc4cc(Cl)ccc34)C2)n1` it is -69.5% (active). The figure for `CCOCCC(=O)O` is 106%; for `Cc1ccc(/C=C(\C#N)c2cc3ccccc3n2C)cc1` it is 4.45% (active); for `COc1ccc(C(=O)c2cc(OC)c(OC)c(OC)c2)cc1/C=C/C(=O)c1ccc(O)cc1` it is 14.2%. Regarding `Cc1nn(-c2ccccc2)c2c1N=c1s/c(=C\c3ccc(C(F)(F)F)cc3)c(=O)n1CN2`, the growth was 91.2%. As to `CCOC(=O)CNP(=O)(OC[C@@H](Cc1ccccc1)NC(=O)c1cc2ccccc2s1)Oc1ccccc1` (some centres not stated), the growth is 79.4%. The figure for `CN1CCN(CCOc2ccc(-c3cnc4c(-c5cccc(F)c5F)cnn4c3)cc2)CC1` is -49.9% (active). For `CNCCCn1c2c(c3ccc([N+](=O)[O-])cc3c1=O)C(=O)c1cc(OC)cnc1-2`, the growth is -32.3% (active).

On to `Cc1ccc2c(-c3nnc(N)s3)cc(=O)oc2c1C`, for which the growth is 100%. With `C[C@]12C=CC(=O)C=C1[C@@H](F)C[C@@H]1[C@@H]2[C@@H](O)C[C@@]2(C)[C@H]1CC[C@]2(O)C(=O)CO`, the growth was 107%.

With `COC(=O)Nc1ccc(NC(=O)OC)cc1`, the growth was 95.9%. Under `C=C1C[C@H](O)[C@H](Br)C(C)(C)[C@@]12CCC(C)=C(Cl)C2` stands -8.6% (active). The figure for `CCOc1ccccc1-n1c(CN2CCN(C(=O)COc3ccc(CNCCCCCCN4C5CCCC4CC(OC(=O)Nc4cc(C)ccc4OC)C5)cc3)CC2)nc2ccccc2c1=O` (configuration not stated) is -76% (active); for `c1ccc2c(-c3c4ccsc4cc4[nH]c5ccccc5c34)c[nH]c2c1` it is 14.3%; for `COc1cc2cc3cc4cc(OC)c(OC)cc4c(C)[n+]3cc2cc1OC` (tested in a mixture with another compound) it is 33%. Regarding `NS(=O)(=O)c1ccc(-n2ncc3c(N/N=C/c4ccccc4)ncnc32)cc1`, the growth was 83.1%. The figure for `O=[N+]([O-])c1ccc(-c2cn(-c3ccccc3)c(-c3ccccc3)n2)cc1` is 87%.
